Rows were chosen to be rich in hits. Some 10% of all compounds tested hit in one or more screens of this group.
Six1-Eya2 blk – inhibitors of human Six1/Eya2 interaction; Q15475+O00167; activity change, % (concentration not given with the values); AlphaScreen GST-Six1/His-Eya2 binding, biochemical; hits give low values; 0.56% of 360,000 active; in the data active means activity change below about -65%; inconclusive means mostly about -30% to -63%; further: on the % scale 0 is the no-effect control and ±100 the full control effect
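GST-Six1 + His-Eya2 (5X stock: 250/500 nM); Tris pH 8.0, 300 mM NaCl, 0.05% BSA, 0.02% Tween 20; GSH donor/Ni acceptor beads; 1 h 37 °C dark; AlphaScreen readout.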
CtBP-E1A blk – CtBP/E1A binding inhibition; activity change, % (concentration not given with the values); 0.49% of 340,000 active; AID 651724; AlphaScreen GST-E1A/His-CtBP binding, 1536-well; hits give low values; in the data active means activity change below about -65%; inconclusive means mostly about -30% to -63%; further: on the % scale 0 is the no-effect control and ±100 the full control effect
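In 5 uL wells, 23 nL compound meets equimolar GST-E1A and His-CtBP (5X stock 125 nM each) for 2 h, 37 °C. Beads (5X, 50 ug/mL) then 1 h, 37 °C, dark.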
HP1b binding inh – HP1-beta chromodomain-methylated histone interaction inhibition; Potency, µM (series often up to 114 µM), inactives show at the highest dose activity change, negative = inhibition, usual class: inhibitors; AlphaScreen HP1-beta / biotin-H3K9me3 peptide binding; P83916; 0.56% of 390,000 active; further: potency means the concentration at half of the fitted maximal effect; nearly all actives have a fitted effect of over 70% in size
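HP1-beta protein (50 nM final) preincubated 30 min at room temperature with biotinylated H3(1-18)K9me3 peptide (50 nM) in PBS pH 7.4, 0.01% Tween-20, then compound added for 30 min. AlphaScreen streptavidin donor/nickel chelate acceptor beads (10 ug/mL final), 30 min dark, luminescence read.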
JMJD2A Tudor inh – blocks the human JMJD2A Tudor domain; O75164; AlphaScreen JMJD2A-Tudor / H3K4me3 peptide binding; Potency, µM (titrated, usually from 114 µM), without a hit: at the top dose activity change, negative = inhibition, most hits filed as inhibitors; 4.4% of 390,000 active; further: potency means the concentration at half of the fitted maximal effect; on the % scale 0 is the no-effect control and ±100 the full control effect; nearly all actives have a fitted effect of over 50% in size
Target sequence (O75164 whole entry, looked up, the tested form may be a part): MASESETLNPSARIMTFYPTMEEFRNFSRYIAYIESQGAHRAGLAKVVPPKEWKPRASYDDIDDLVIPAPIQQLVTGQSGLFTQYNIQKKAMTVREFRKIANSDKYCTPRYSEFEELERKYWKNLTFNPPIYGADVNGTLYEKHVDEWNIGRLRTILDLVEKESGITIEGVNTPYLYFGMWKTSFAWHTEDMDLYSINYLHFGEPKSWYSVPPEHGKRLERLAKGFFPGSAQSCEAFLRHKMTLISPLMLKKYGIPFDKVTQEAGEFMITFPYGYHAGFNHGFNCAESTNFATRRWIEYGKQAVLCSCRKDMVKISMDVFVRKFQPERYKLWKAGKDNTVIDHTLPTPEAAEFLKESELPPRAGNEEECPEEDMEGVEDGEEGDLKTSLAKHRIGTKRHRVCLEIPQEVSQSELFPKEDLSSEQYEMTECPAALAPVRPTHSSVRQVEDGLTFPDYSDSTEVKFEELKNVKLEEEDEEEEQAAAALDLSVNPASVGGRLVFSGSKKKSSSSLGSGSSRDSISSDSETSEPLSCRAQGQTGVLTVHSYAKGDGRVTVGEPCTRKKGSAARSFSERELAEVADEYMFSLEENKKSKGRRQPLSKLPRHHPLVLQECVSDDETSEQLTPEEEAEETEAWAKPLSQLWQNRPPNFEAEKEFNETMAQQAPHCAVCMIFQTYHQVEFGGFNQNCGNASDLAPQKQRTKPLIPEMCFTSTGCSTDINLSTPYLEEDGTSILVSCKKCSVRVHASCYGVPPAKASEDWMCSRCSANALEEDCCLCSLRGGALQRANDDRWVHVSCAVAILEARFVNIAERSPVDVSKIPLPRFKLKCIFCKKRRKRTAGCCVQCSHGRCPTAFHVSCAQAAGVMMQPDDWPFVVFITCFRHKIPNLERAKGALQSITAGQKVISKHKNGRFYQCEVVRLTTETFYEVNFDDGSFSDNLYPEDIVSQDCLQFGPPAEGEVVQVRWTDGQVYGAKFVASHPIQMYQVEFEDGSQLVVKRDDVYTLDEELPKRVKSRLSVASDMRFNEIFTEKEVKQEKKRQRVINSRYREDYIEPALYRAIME
BAZ2B inh – BAZ2B (human) inhibition; Q9UIF8; AlphaScreen BAZ2B-H3K14Ac peptide displacement; Potency, µM (titrated, usually from 114 µM), for the others: at the highest dose activity change, negative = inhibition, actives largely listed as inhibitors; 4.4% of 360,000 active; further: potency means the concentration at half of the fitted maximal effect; on the % scale 0 is the no-effect control and ±100 the full control effect; nearly all actives have a fitted effect of over 60% in size
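AlphaScreen luminescence quantifies BAZ2B engagement of H3K14Ac peptide; the protein and biotinylated peptide are both at 50 nM final, buffer PBS pH 7.4 with 0.01% Tween-20, all steps at room temperature.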
G9a inh – blocks human histone lysine methyltransferase G9a | Q96KQ7 | G9a H3K9 monomethylation, AlphaScreen, 2 h | Potency, µM (highest dose often 102 µM), inactives show at the highest dose activity, negative = inhibition, most hits filed as inhibitors | 8.8% of 350,000 active | AID 504332; further: potency means the concentration at half of the fitted maximal effect; on the % scale 0 is the no-effect control and ±100 the full control effect; nearly all actives have a fitted effect of over 75% in size
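Methyltransferase reactions run at room temperature for 2 h (20 nM enzyme, 500 nM biotin-H3K9 peptide, 20 uM SAM) after a 15 min compound preincubation; product detected by AlphaScreen beads and anti-H3K9me1 antibody.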
An asterisk follows results filed as active; ? = inconclusive; nt = no result shown; [ ] = dose if it differs, or a comment. Unless noted, the call rests on the fitted dose curve; in most records, active means well fitted inhibition curve with a large enough effect; inconclusive means small, poorly fitted or top-dose-only effect; inactive means no such curve, though single readings can be large or run the other way.

SMILES	Six1-Eya2 blk	CtBP-E1A blk	HP1b binding inh	JMJD2A Tudor inh	BAZ2B inh	G9a inh
COc1ccc(NCC(=O)Nc2ccc(Br)cc2F)c(OC)c1	-17	?	?	56µM*	40µM*	nt
CCOc1ccc(/C(C)=N/N2C(=O)C(CC(=O)Nc3ccc(OC)cc3[N+](=O)[O-])SC2=Nc2cccc(C)c2C)cc1 (centres undefined)	2	0	9%	-29%	-38%	35µM*
O=Nc1c(O)n(Cc2cccc(Cl)c2)c2ccccc12	-5	-1	-4%	-27%	-31%	nt
CCc1nnc(NS(=O)(=O)c2ccc(NC(=S)NC(=O)/C=C/c3ccc([N+](=O)[O-])cc3)cc2)s1	0	3	42%	3%	?	35µM*
Cc1ccccc1-c1nnc(C2CCN(S(=O)(=O)c3ccc(Cl)cc3)CC2)o1	nt	nt	39%	1%	-6%	7.9µM*
CC1CCN(S(=O)(=O)c2ccc3[nH]cc(C(=O)NCc4ccc(F)cc4)c(=O)c3c2)CC1	nt	nt	3%	-33%	-1%	-21%[59 µM]
Cc1cc2nccc(-c3ccc(Cl)c([N+](=O)[O-])c3)n2n1	-2	0	19%	-23%	-19%	-2%
N#Cc1cc2ccccc2nc1SCC(=O)NC1CC1	-5	5	36%	-2%	-19%	50µM*
CN(c1ccccc1)S(=O)(=O)CS(=O)(=O)N(C)c1ccccc1	3	-4	35%	-1%	nt	nt
CN(C(=O)CSc1nc2cc([N+](=O)[O-])ccc2n1-c1ccc(F)cc1)C1CCS(=O)(=O)C1 (centres undefined)	0	0	25%	79µM*	-29%	20µM*
Cc1ccc(NCc2cccnc2)cc1	4	-3	-6%	40µM*	?	56µM*
c1ccc(CCCNCCCn2cnc3c(OCc4ccccc4)ncnc32)cc1	-2	-6	22%	-11%	nt	nt
O=C(Cn1cc(CNCc2ccccc2)nn1)Nc1cc(C(F)(F)F)ccc1Cl	nt	nt	nt	-9%	nt	nt
COc1ccc(Cl)cc1NC(=O)CN1CCc2ccccc21	-13	-7	27%	-26%	?	22µM*
CC(C)(C)NC(=O)Nc1ccc(Cn2cc(C(F)(F)F)ccc2=O)cc1	8	3	-5%	32µM*	2%	8%
CNC(=O)NC(=O)C(NC1CCCc2ccccc21)c1ccccc1 (centres undefined)	2	1	24%	-14%	-2%	?
Cc1ccc(CN2C(=O)C[C@@H](NS(=O)(=O)c3ccc4ccccc4c3)C/C=C\C2c2ccc(C)cc2)cc1 (some centres undefined)	nt	nt	nt	nt	nt	6.3µM*
CCOC(=O)C(Cc1ccc(O)cc1)NC(=O)c1cc2c(cn1)[nH]c1ccccc12 (centres undefined)	1	3	nt	nt	nt	nt
CCCCNS(=O)(=O)c1ccc2nc(-c3cccnc3)cc(C(=O)NCCCOC(C)C)c2c1	nt	nt	13%	-12%	3%	-6%[59 µM]
Cc1c(NC(=O)Nc2cccs2)cccc1[N+](=O)[O-]	-6	-5	10%	-28%	2%	?
NC(=O)C1CCN(C(=O)CCC(=O)c2ccc(F)cc2)CC1	-6	nt	51%	4%	0%	25%
CC1(O)CC(c2ccc(Cl)cc2)=NN1C(=O)c1ccc([N+](=O)[O-])cc1 (centres undefined)	-19	nt	?	-24%[11.4 µM]	14µM*	?
O=C(COc1ccc(-c2ccccc2)cc1)N1CCN(C(=O)c2cccs2)CC1	-74*	7	14%	-31%	-18%	?
COc1ccc(N2CCN(S(=O)(=O)c3ccc(-c4ccno4)cc3OC)CC2)cc1	nt	nt	-6%	?	22µM*	10µM*
Cc1cc(NS(=O)(=O)c2cccc([N+](=O)[O-])c2)no1	1	4	25%	-17%	-13%	21%
Oc1ccc(/C=N/Nc2cc(N3CCOCC3)nc(N3CCOCC3)n2)cc1O	-24	-15	?	56µM*	?	?
Cc1ccc(S(=O)(=O)N(C)C)cc1NC(=O)CSc1nc2ncc(Cl)cc2[nH]1	-21	0	-6%	-19%	4%	35µM*
COc1cccc(OCC(=O)NC2CC(=O)N(c3cccc(OC)c3)C2)c1 (centres undefined)	nt	nt	44%	-6%	1%	-16%[59 µM]
CCOc1ccccc1CNC(=O)c1cnc2sc(N3CCOCC3)nn2c1=O	nt	nt	-15%	-25%	-7%	13%[59 µM]
CN(C)/C=C1\NC(=S)N(c2ccccc2)C1=O	-1	0	-26%	35µM*	-16%	7.9µM*

From PubChem BioAssay
